Assay results published in the supplement of paper PMC6555819.

Key:
Assay in all cases: PBM binding z-score (relative to random genomic background probes); higher = stronger binding; sequences stand for … in GC…GCGATTGACAGCGTAGAATGAAGG
[1] = test system: FXR:RXRa (NR concentration 270 nM, RXRa partner concentration 90 nM)
In short: (§1)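 Binding buffer was PBS pH 7.4 with 2% milk, 0.02% Triton X-100, 1 mM DTT, 0.2 mg/mL BSA and 0.4 mg/ml salmon testes DNA. In it, ligand-free nuclear receptor dimers were incubated 1 h on custom Agilent 4×180K protein-binding microarrays carrying double-stranded probes. Antibodies against each partner (one per run) detected binding, and z-scores were calculated against random background probes after regression normalization of scanned fluorescence.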

[2] = test system: LXRa:RXRa (NR concentration 270 nM, RXRa partner concentration 90 nM)
In short: as §1

[3] = test system: LXRa homodimer (NR concentration 270 nM)
In short: as §1

[4] = test system: LXRb:RXRa (NR concentration 270 nM, RXRa partner concentration 90 nM)
In short: as §1

[5] = test system: LXRb homodimer (NR concentration 270 nM)
In short: as §1

[6] = test system: PPARa:RXRa (NR concentration 270 nM, RXRa partner concentration 90 nM)
In short: as §1

[7] = test system: PPARg:RXRa (NR concentration 180 nM, RXRa partner concentration 90 nM)
In short: as §1

[8] = test system: PPARg:RXRa 270nM:90nM, anti-RXR (NR concentration 270 nM, RXRa partner concentration 90 nM)
In short: as §1

[9] = test system: PPARg:RXRa 30nM:10nM, anti-RXR (NR concentration 30 nM, RXRa partner concentration 10 nM)
In short: as §1

[10] = test system: PPARg:RXRa 90nM:30nM, anti-RXR (NR concentration 90 nM, RXRa partner concentration 30 nM)
In short: as §1

[11] = test system: PPARg:RXRa DBDmut IVT, anti-RXR (DBD mutation: RXRa K156A/R161A, NR concentration 270 nM, RXRa partner concentration 90 nM)
In short: as §1

[12] = test system: PPARg:RXRa IVT, anti-PPARg (NR concentration 270 nM, RXRa partner concentration 90 nM)
In short: as §1

[13] = test system: PPARg DBDmut:RXRa IVT, anti-PPARg (DBD mutation: PPARg1 K132A/R137A, NR concentration 270 nM, RXRa partner concentration 90 nM)
In short: as §1

[14] = test system: PPARg DBDmut IVT, anti-PPARg (DBD mutation: PPARg1 K132A/R137A, NR concentration 270 nM)
In short: as §1

[15] = test system: PPARg homodimer (NR concentration 180 nM)
In short: as §1

[16] = test system: PXR:RXRa (NR concentration 270 nM, RXRa partner concentration 90 nM)
In short: as §1

[17] = test system: PXR homodimer (NR concentration 270 nM)
In short: as §1

[18] = test system: RARa:RXR (NR concentration 270 nM, RXRa partner concentration 90 nM)
In short: as §1

[19] = test system: RARa homodimer (NR concentration 270 nM)
In short: as §1

[20] = test system: RARb:RXRa (NR concentration 270 nM, RXRa partner concentration 90 nM)
In short: as §1

Row | Sequence | PBM binding z-score [1] | PBM binding z-score [2] | PBM binding z-score [3] | PBM binding z-score [4] | PBM binding z-score [5] | PBM binding z-score [6] | PBM binding z-score [7] | PBM binding z-score [8] | PBM binding z-score [9] | PBM binding z-score [10] | PBM binding z-score [11] | PBM binding z-score [12] | PBM binding z-score [13] | PBM binding z-score [14] | PBM binding z-score [15] | PBM binding z-score [16] | PBM binding z-score [17] | PBM binding z-score [18] | PBM binding z-score [19] | PBM binding z-score [20]
1 | TGAATGAGGATATAAGATCAGGGAACGTTGCAAA | 0.013 | -0.248 | -0.305 | -0.404 | -0.253 | -0.127 | 0.623 | 0.286 | 0.757 | 0.775 | -0.556 | 0.057 | 0.56 | 0.888 | 0.688 | -0.114 | 0.099 | 0.0893 | 0.416 | -0.402
2 | CCGACTGGCGCAGAAAGGTTACCATACCATCCGG | 0.0917 | 0.658 | -0.132 | 0.749 | -1.07 | 1.8 | 0.613 | 1.16 | -0.315 | 0.337 | -0.18 | -0.419 | -0.533 | -1.05 | 0.499 | 0.354 | -0.51 | 1.14 | -0.466 | 1.35
3 | TCGAGTAGGTTACCAATGGGGCATTTAGCTTTCT | 0.00953 | 1.35 | -0.662 | 1.09 | -0.721 | 1.22 | 0.144 | 1.33 | 1.33 | 1.2 | 3.03 | 2.59 | -0.535 | -0.583 | -0.292 | 0.195 | -0.763 | 0.343 | -1.23 | 0.686
4 | GCTAGCAGGCCATTAGGGTCACTCAATGACGGGC | 1.78 | 1.35 | -0.158 | 1.47 | -0.982 | 2.54 | 1.2 | 1.3 | -0.267 | 0.446 | 1.02 | 1.61 | -0.521 | -1.36 | 0.4 | 2.86 | 1.38 | 2.85 | -0.0554 | 2.42
5 | CGTCAAAGTTCAACGTAACGTAACAGAAAGCAGC | 6.54 | 5.59 | 2.98 | 3.72 | 1.38 | 4.94 | 4.58 | 4.97 | 2.08 | 3.84 | 0.266 | 1.76 | 0.727 | 1.04 | 2.48 | 4.4 | 2.41 | 3.07 | 1.3 | 5.18
6 | ATCGAAAGGTCGTGGTGAGTATAGAGAAAGGGAA | 5.04 | 4.49 | 0.646 | 3.78 | 1.75 | 5.5 | 4.16 | 4.2 | 1.54 | 3.12 | 1.03 | 2.12 | 1.47 | 1.03 | 1.89 | 3.3 | 0.954 | 3.84 | 1.77 | 4.27
7 | TCGAGTAGGTTACCAATGGGGCATGCAGCTTTCT | -0.0297 | 0.818 | -0.705 | 0.567 | -0.608 | 1.07 | 0.261 | 1.08 | 0.922 | 1.1 | 2.81 | 2.63 | -0.851 | -0.804 | 0.0945 | 0.0825 | -0.874 | 0.433 | -0.816 | 0.932
8 | CCTTACGGGTCACTCCACGTTATAGCATCGGAGT | 4.04 | 3.03 | 0.131 | 2.58 | 0.341 | 4.28 | 3.02 | 3.29 | 1.1 | 2.31 | 2.55 | 3.09 | 0.675 | 0.232 | 2.03 | 2.39 | 0.155 | 3.01 | 0.911 | 3.44
9 | TCTGCTAGGTCAGTTCGTCAGCTAACGAGCTGCC | 0.654 | 0.387 | -0.691 | 0.0408 | 0.21 | 0.896 | 0.0243 | 1.38 | 1.37 | 1.51 | 2.26 | 2.31 | 1.01 | 0.64 | -0.455 | 0.229 | -1.06 | 0.273 | -1.33 | 3.01
10 | ATCTCTAGGTAACCAAGTTCAGTGCATGCCGAAC | 0.755 | 1.14 | 0.876 | 0.833 | 0.777 | 1.38 | 0.901 | 0.936 | 0.401 | 0.474 | 3.99 | 3.29 | 0.293 | 0.732 | 0.815 | 2.2 | 2.24 | 1.03 | 0.856 | 1.37
11 | TCTCGTAGGACACGAAAGGTCAGAGCTCGACATC | 3.08 | 3.85 | 2.58 | 3.39 | 0.134 | 3.58 | 1.24 | 2.98 | 2.7 | 2.81 | 1.81 | 1.71 | -0.191 | 0.17 | 3.44 | 3.94 | 0.393 | 4.37 | 1.1 | 4.02
12 | CCTACTGGGCCAAAAAGGTCATCGATGCCGATAA | 3.69 | 4.2 | 2.69 | 4.33 | 0.178 | 4.93 | 4.32 | 4.61 | 2.07 | 4.04 | 3.54 | 4.4 | -0.683 | 0.00778 | 3.39 | 4.69 | 1.58 | 5.26 | 2.06 | 4.53
13 | TCATATAGGTAAAGGTGGAAGTCGAACGATATGA | 0.695 | 0.507 | 0.313 | 0.415 | 0.0945 | 1.93 | 2.54 | 3.54 | 4.18 | 3.93 | 3.45 | 2.86 | 1.27 | 1.48 | 0.634 | 0.357 | 0.267 | 0.637 | 0.638 | 0.387
14 | CCTAGTTGGTCAAGGTCACAAACGCTATAGGTAC | 3.97 | 3.32 | 1.64 | 3.45 | 0.933 | 3.93 | 3.16 | 3.43 | 1.09 | 2.53 | 2.22 | 3.73 | 1.23 | 1.64 | 2.99 | 3.94 | 1.93 | 4.17 | 2.34 | 4.05
